# Source: PubChem BioAssay (National Center for Advancing Translational Sciences (NCATS))
# IL-1B inflam inh – inflammasome signaling inhibition, IL-1 beta readout. THP-1 LPS/ATP IL-1B secretion, AlphaLISA, 16 h; active compounds read low. activity change, % at 57.5 µM. 360,000 tested, 4.7% active; in the data active means activity change below about -50%; inconclusive means mostly about -30% to -49%
#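 Secreted IL-1B measured by AlphaLISA bead assay after 16 h compound exposure of THP-1 cells; compounds (final up to 57.5 uM) added 1 h before LPS (250 ng/mL) and ATP (1.25 mM) stimulation; lower signal means less secretion.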
# DT40 TDP1 CPT – DT40-hTDP1 cell growth loss with CPT | chicken DT40 Tdp1-/-;hTDP1 cells + 20 nM CPT, ATP luminescence, 48 h | Potency, µM (highest dose often 46.2 µM), for inactives: at the top dose activity change, negative = growth inhibition, usual class: inhibitors | 420,000 tested, 12% active | AID 686979; further: potency means the concentration at half of the fitted maximal effect; nearly all actives have a fitted effect of over 55% in size
#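 Cell growth measured by CellTiter-Glo luminescence after a minimum 48 h, 37 C compound exposure with 20 nM CPT in Tdp1-knockout DT40 cells stably expressing hTDP1, seeded 400/well; qHTS titration format.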
# HT1080 IDH1KD tx – kills HT-1080 cells with IDH1 knockdown; AID 686971; HT-1080 IDH1 knockdown viability, ATP luminescence, 48 h; Potency, µM (series often up to 46.1 µM), inactives show at the highest dose activity, negative = toxicity, usual class: cytotoxic; 360,000 tested, 2% active;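 further: potency means the concentration at half of the fitted maximal effect; 0% = DMSO wells and -100% = cell-free medium wells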
#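 Cytotoxicity counter-line: IDH1KD HT-1080, 48 h, CellTiter-Glo. Curves classed by r2, magnitude and activity.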
# HT1080-NT tox – kills 2HG-producing HT-1080-NT fibrosarcoma cells; 360,000 tested, 1.6% active; HT-1080-NT fibrosarcoma viability, CellTiter-Glo ATP luminescence, 48 h; Potency, µM (titrated, usually from 46.1 µM), for the others: top-dose activity, negative = less viability, most hits filed as cytotoxic; AID 686970;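 further: NT is the 2HG producing partner of a matched IDH1 knockdown line; potency means the concentration at half of the fitted maximal effect; 0% = DMSO-treated cells and -100% = media-only wells without cells; nearly all actives have a fitted effect of over 55% in size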
#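 Viability by CellTiter-Glo luminescence after 48 h compound exposure at 37C of HT-1080-NT cells (750/well, RPMI, 5% FBS). % activity scaled between DMSO wells and medium-only wells, then curve-fitted and categorized by curve class.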
# ELG1 DNA repair – blocks ELG1-dependent DNA repair in HEK293T cells; HEK293T ELG1-luciferase reporter, luminescence, 16 h; DNA damage induced by 5-fluorouridine; Potency, µM (highest dose often 46.1 µM), for inactives: at the highest dose activity change, negative = inhibition, actives largely listed as inhibitors; 330,000 tested, 2.3% active; AID 504467; further: potency means the concentration at half of the fitted maximal effect; nearly all actives have a fitted effect of over 55% in size
#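 Cells (2,000 per well) received 5-fluorouridine plus test compound or DMSO and were incubated 16 hr at 37 °C, 5% CO2. Luciferase activity was read by luminescence 30 min after ONE-Glo addition; signal suppression marked inhibition of damage-induced ELG1 function.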
# DT40 TDP1 no CPT – qHTS for Inhibitors of human tyrosyl-DNA phosphodiesterase 1 (TDP1): qHTS in cells in absence of CPT; DT40 Tdp1-/- hTDP1 cells, no CPT, ATP luminescence, 48 h; Potency, µM (doses to about 46.2 µM), without a hit: top-dose activity change, negative = growth inhibition, usual class: inhibitors; 420,000 tested, 15% active; AID 686978, 2013; further: potency means the concentration at half of the fitted maximal effect; nearly all actives have a fitted effect of over 55% in size
#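 Seeded 400 DT40-hTDP1 cells/well (vehicle DMSO, no 20 nM CPT); pinned compounds; ≥48 hr at 37 °C; CellTiter-Glo luminescence as viability measure.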
# An asterisk follows results filed as active; i = inactive; ? = inconclusive; / = no result given. An excerpt weighted towards active compounds, which were near 19% of everything screened. Unless noted, the call rests on the fitted dose curve; in most records, active means well fitted curve in the direction sought with a large enough effect; inconclusive means small, poorly fitted or top-dose-only effect, or another doubt; inactive means no such curve, though single readings can be large; an effect the other way counts as inactive or inconclusive. Unless noted, on the % scale 0 is the no-effect control and ±100 the full control effect.
SMILES,IL-1B inflam inh,DT40 TDP1 CPT,HT1080 IDH1KD tx,HT1080-NT tox,ELG1 DNA repair,DT40 TDP1 no CPT
COc1cc2c(cc1OC)CN(CCC(C)c1ccc(Cl)cc1)CC2 (centres undefined),-21,15µM*,15µM*,-38%,/,16µM*
CN(C)CCN1CCN(C2CN(Cc3cn(Cc4ccccc4)nn3)S(=O)(=O)C2)CC1 (centres undefined),42,-10%,?,14%,/,-6%
CC(Oc1ccc(F)cc1)C(=O)Nc1cc(S(=O)(=O)N2CCCCC2)ccc1N1CCOCC1 (centres undefined),3,-8%,-1%,0%,?,16µM*
O=C1C(=O)N(CC2CCCO2)C(c2ccco2)/C1=C(/O)c1ccc(F)cc1 (centres undefined),-8,5%,20%,12%,-11%,11%
COc1ccc(-n2ncc3c2ncn2nc(-c4ccc(OC)c(OC)c4)nc32)cc1,/,1%,/,/,/,-8%
CN1CCN(c2nc3c(=O)[nH]c(N)nc3n2C2OC(CO)C(O)C2O)CC1 (centres undefined),/,-12%,/,/,/,-5%
COc1ccccc1NC(=O)CCCOc1cc(=O)n(C)c2ccccc12,/,?,/,/,/,21µM*
Cc1cccc(NNC(=S)Nc2c(C)cccc2C)c1,-102*,?,?,?,-14%,?
CC(=O)Nc1ccc(S(=O)(=O)NNC(=O)c2ccc([N+](=O)[O-])cc2)cc1,85,-4%,-2%,0%,17%,23%
Cc1cc(C)c2nc(C)cc(Nc3ccc(C(=O)NCCO)cc3)c2c1,-90*,-5%,-14%,-14%,2%,?
CC(C)C#Cc1cnc2c(c1)C(=O)N([C@H](C)CO)C[C@@H](C)[C@H](CN(C)C(=O)Nc1ccccc1F)O2,0,?,17%,6%,/,?
CC(=O)N1CCN(c2ccc(NC(=O)COc3ccc(Cl)cc3Cl)cc2)CC1,?,23µM*,-26%,-7%,9.2µM*,18µM*
N[C@H](Cc1cnc[nH]1)C(=O)O,/,-14%,/,/,/,-7%
CC(C)CC(C(=O)NC(C)(C)C)N(Cc1cccs1)C(=O)c1snc(C(N)=O)c1N (centres undefined),8,?,-2%,5%,-12%,-24%
Cc1ccc2cccc(S(=O)(=O)N3CCCc4ccccc43)c2n1,6,?,-17%,-24%,?,?
CCOc1ccc(Cl)cc1-c1cc(C(=O)Nc2cc(OC)c(OC)c(OC)c2)[nH]n1,-16,21µM*,?,?,/,16µM*
C[C@H]1CN([C@@H](C)CO)C(=O)CCCn2nncc2CO[C@H]1CN(C)S(=O)(=O)c1ccc2c(c1)OCCCO2,18,10%,-4%,4%,/,7%
CC(=O)Nc1ccc(N(CC(O)Cn2c3ccccc3c3ccccc32)S(=O)(=O)c2ccc(C)cc2)cc1 (centres undefined),-55*,?,?,?,?,?
O=C(O)COc1ccc(OCCNC[C@H](O)COc2ccccc2)cc1,/,-2%,/,/,/,-9%
COCCNc1nc(NCc2ccccc2F)c2sccc2n1,-19,18µM*,-28%,-19%,/,18µM*
O=C(NCCc1ccc(Cl)cc1)c1ccc(CSCc2ccccc2Cl)o1,/,15µM*,/,/,/,16µM*
Cc1ccc(S(=O)(=O)c2nc(Nc3ccccc3C#N)sc2Cl)cc1,9,?,2%,-2%,0%,2.6µM*
CC(C)CC(=O)NC(=S)Nc1ccc(N2CCN(C(=O)c3cccs3)CC2)cc1,-58*,?,?,?,?,21µM*
Cc1c(Cl)cccc1NC(CC(=O)c1ccccc1)C(=O)O (centres undefined),-3,15µM*,2%,4%,?,?
CCOC(=O)N1CCC(NC(=O)CC2C(=O)NCCN2Cc2ccccc2F)CC1 (centres undefined),-1,10%,17%,11%,0%,14%
SMILES,IL-1B inflam inh,DT40 TDP1 CPT,HT1080 IDH1KD tx,HT1080-NT tox,ELG1 DNA repair,DT40 TDP1 no CPT
CN(C)C(=O)c1cc(C(=O)c2ccc(F)cc2C(F)(F)F)c[nH]1,32,-11%,-15%,-13%,8.2µM*,?
COC(=O)c1cnc(NNS(=O)(=O)c2ccc(C(F)(F)F)cc2)nc1C(F)(F)F,-20,0%,13%,-6%,?,-27%
CCc1nc2ccc(C(=O)N3CCNC(=O)C3)cn2c1N(C)CCC(C)C,-11,-8%,20%,13%,/,-25%
O=c1[nH]c2cc([N+](=O)[O-])c([N+](=O)[O-])cc2[nH]c1=O,-11,-7%,1%,-10%,-24%,-3%
O=C(c1cn(-c2ccccc2)nc1-c1ccc(Cl)cc1)N1CCOCC1,-26,-13%,-1%,-1%,-5%,-19%
CC(Sc1ccc(S(=O)(=O)N2CCCCCC2)cn1)C(N)=O (centres undefined),18,-14%,-1%,-8%,-2%,-20%
COc1ccc(CCNS(=O)(=O)c2ccc3c(c2)CC(C)N3C(C)=O)cc1OC (centres undefined),31,-27%,-13%,-10%,?,?
CCOCCCNC(=O)c1cc(Sc2ccc(C)cc2)nc2ccccc12,?,-20%,-14%,-4%,?,?
CCCCCCN1C[C@H](n2cc(-c3ccc(F)cc3)nn2)[C@@H](O)C[C@@H]1c1ccc(C)cc1,15,13µM*,1%,-6%,/,13µM*
CO/N=C(\C(=O)N[C@@H]1C(=O)N2C(C(=O)[O-])=C(C[n+]3ccc(N)n3CCO)CS[C@H]12)c1csc(N)n1,/,3%,/,/,/,-7%
COCCNC(=O)c1ccc(-c2ccc(OC)cc2C)c2ccoc12,-30,?,-16%,-63%,/,?
Cc1sc2ncn3ncnc3c2c1C,-9,-28%,0%,-10%,9.2µM*,-20%
COc1ccc(CNC(=O)c2cc3c(=O)n4cccc(C)c4nc3s2)cc1,/,1%,/,/,/,-16%
Cc1cc(Cl)ccc1NC(=S)NCCCO,i,-16%,18%,11%,-3%,3%
COc1ccc(C(=O)Nc2ccccc2C(=O)NC(Cc2ccc(O)cc2)C(=O)NNC(=O)c2ccccc2)cc1 (centres undefined),-14,?,0%,2%,16µM*,?
CC(C)CCN(C(=O)CCCSc1nc2ccccc2[nH]1)c1c(N)n(Cc2ccccc2)c(=O)[nH]c1=O,-97*,-21%,-8%,1%,-8%,-22%
